The text below walks through data of PubChem BioAssay (Tox21).

Inconclusive results are not listed. Calls of active or inactive are those of the source. Unless noted, calls follow the shape of the dose curve; as a rule, active = well fitted curve in the direction sought with a large enough effect in the repeat runs; inconclusive = weak or mixed curves; inactive = no such curve, though single readings can be large; an effect the other way counts as inactive or inconclusive.

Test [1] in a line: qHTS assay to identify small molecule antagonists of the glucocorticoid receptor (GR) signaling pathway - cell viability counter screen (AID 720693; also: nearly all actives have a fitted effect of over 55% in size). (In general: Quantitative high-throughput screening tests each substance at several concentrations.)
A short description of test [2]: qHTS assay for identifying genotoxic compounds that show differential cytotoxicity against isogenic chicken DT40 cell lines with known DNA damage response pathways - wild type cell line (AID 743012). Also: nearly all actives have a fitted effect of over 60% in size. Also: potency is read from the fitted curve at half-maximal effect. In short, it runs like this: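 Cells (DT40 wild type, 300/well) are treated with DMSO-dissolved compounds after a ~0.5 h pre-incubation and kept 40 h at 37 C/5% CO2. Viability is then measured by CellTiter-Glo luminescence following 30 min at room temperature.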

Test [3] in a line: qHTS assay for identifying genotoxic compounds that show differential cytotoxicity against isogenic chicken DT40 cell lines with known DNA damage response pathways - Rev3 mutant cell line (AID 743014). Also: nearly all actives have a fitted effect of over 55% in size. Also: potency is read from the fitted curve at half-maximal effect.
Test [4] in a line: qHTS assay for identifying genotoxic compounds that show differential cytotoxicity against isogenic chicken DT40 cell lines with known DNA damage response pathways - Rad54/Ku70 mutant cell line (AID 743015). Also: nearly all actives have a fitted effect of over 60% in size. Also: potency is read from the fitted curve at half-maximal effect.
Test [5] is described as follows: qHTS assay to identify small molecule antagonists of the androgen receptor (AR) signaling pathway - cell viability counter screen (AID 743033; also: nearly all actives have a fitted effect of over 45% in size).
A short description of test [6]: qHTS assay to identify small molecule antagonists of the androgen receptor (AR) signaling pathway using the MDA cell line - cell viability counter screen (AID 743041; also: nearly all actives have a fitted effect of over 45% in size). In short, it runs like this:
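R1881-driven MDA-kb2 AR-luc cells, 3,000/well, were dosed with library compounds for 16 h; cell health came from CellTiter-Fluor fluorescence in the reporter wells.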

Test [7] is described as follows: qHTS assay to identify small molecule antagonists of the thyroid receptor (TR) signaling pathway - cell viability counter screen (AID 743064). Also: nearly all actives have a fitted effect of over 50% in size. Also: potency is read from the fitted curve at half-maximal effect. An outline of the steps: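 Viability of T3-stimulated (1 nM final) GH3.TRE-Luc cells is measured by CellTiter-Fluor fluorescence after 23.5 h compound exposure at 37 °C plus 30 min reagent incubation.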
For test [8], the system named is thyroid hormone receptor (rat, GH3 cells). Nature of the test: qHTS assay to identify small molecule agonists of the thyroid receptor (TR) signaling pathway (AID 743066; calls by dose curve; also: potency is read from the fitted curve at half-maximal effect).
Test [9] addresses Estrogen receptor (Homo sapiens) (UniProt P03372). Nature of the test: qHTS assay to identify small molecule agonists of the estrogen receptor alpha (ER-alpha) signaling pathway (AID 743075; calls by dose curve).
Test [10] shares this target. Nature of the test: qHTS assay to identify small molecule agonists of the estrogen receptor alpha (ER-alpha) signaling pathway using the BG1 cell line (AID 743079). Also: nearly all actives have a fitted effect of over 20% in size. Also: potency is read from the fitted curve at half-maximal effect.
The nature of test [11]: qHTS assay to identify small molecule antagonists of the estrogen receptor alpha (ER-alpha) signaling pathway using the BG1 cell line (AID 743080; calls by dose curve;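 also: BG1 cells stimulated with 17beta-estradiol alongside compound; series mostly up to about 70 µM; nearly all actives have a fitted effect of over 25% in size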). An outline of the steps: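 Readout is ONE-Glo luminescence, taken 30 min at room temperature after reagent addition, preceded by a CellTiter-Fluor viability read; BG1-Luc-4E2 cells had received compound and 17beta-estradiol for 21.5 h at 37 C.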

In the next test the target is Aromatase (Homo sapiens) (UniProt P11511). As to the kind of experiment: qHTS assay to identify aromatase inhibitors (AID 743083). Also: nearly all actives have a fitted effect of over 55% in size. Also: potency is read from the fitted curve at half-maximal effect.
Test [12] can be described thus: qHTS assay to identify small molecule antagonists of the thyroid receptor (TR) signaling pathway (AID 743065). Also: nearly all actives have a fitted effect of over 55% in size. Also: potency is read from the fitted curve at half-maximal effect. An outline of the steps: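 Antagonism measured as loss of luciferase signal in GH3 cells stably carrying a TRE-luciferase reporter, co-treated with compound and T3 (1 nM final) for 23.5 h at 37 C. Viability was read in the same well by CellTiter-Fluor.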

Test [13] can be described thus: qHTS assay to identify small molecule antagonists of the estrogen receptor alpha (ER-alpha) signaling pathway - cell viability counter screen (AID 743074; calls by dose curve;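 also: HEK293 cells carrying ER-alpha-UAS-bla reporter stimulated with 17beta-estradiol; nearly all actives have a fitted effect of over 45% in size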).
Test [14] in a line: qHTS assay to identify small molecule antagonists of the estrogen receptor alpha (ER-alpha) signaling pathway using the BG1 cell line - cell viability counter screen (AID 743081).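 Also: compound given together with 17beta-estradiol as the ER stimulus; nearly all actives have a fitted effect of over 45% in size.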 Also: potency is read from the fitted curve at half-maximal effect.
Test [15] deals with Estrogen receptor (Homo sapiens) (UniProt P03372). Nature of the test: qHTS assay to identify small molecule antagonists of the estrogen receptor alpha (ER-alpha) signaling pathway (AID 743069; active = well fitted curve in the direction sought with a large enough effect in the signal ratio in the repeat runs, not every such curve was filed as active; the % refers to the signal ratio). An outline of the steps:
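Compound effects are measured against 17beta-estradiol stimulation in HEK293 cells with a UAS-controlled beta-lactamase reporter for ER-alpha. Exposure lasts 18 hr at 37C; LiveBLAzer B/G FRET substrate follows for 2 hr at room temperature.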

The target in test [16] is Androgen receptor (Homo sapiens) (UniProt P10275). Nature of the test: qHTS assay to identify small molecule agonists of the androgen receptor (AR) signaling pathway (AID 743036; active = well fitted activation curve with a large enough effect in the signal ratio in the repeat runs, with a control signal flat, not every such curve was filed as active; the % refers to the signal ratio). An outline of the steps: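 Screening used 2,000 AR-bla HEK293 cells per well, treated 16 h at 37C with test compounds in DMSO alongside positive and DMSO-only controls; beta-lactamase activity was then read by LiveBLAzer B/G FRET fluorescence after 2 h at room temperature.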

Test [17] shares this target. Nature of the test: qHTS assay to identify small molecule agonists of the androgen receptor (AR) signaling pathway using the MDA cell line (AID 743040; also: nearly all actives have a fitted effect of over 20% in size). An outline of the steps: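 After a 5 h incubation at 37C and 0% CO2, MDA-kb2 reporter cells were dosed with compounds in DMSO and kept 16 h under the same conditions. Luciferase activity was then read as luminescence with ONE-Glo.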

For test [18] the target is unchanged. As to the kind of experiment: qHTS assay to identify small molecule antagonists of the androgen receptor (AR) signaling pathway using the MDA cell line (AID 743042; also: nearly all actives have a fitted effect of over 55% in size). An outline of the steps:
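Antagonist mode: compounds plus R1881 agonist added to MDA-kb2 AR-luc cells, incubated 16 h at 37C. Luciferase reporter luminescence quantified, with multiplexed CellTiter-Fluor readout for cell viability.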

Test [19] has the same target. Nature of the test: qHTS assay to identify small molecule antagonists of the androgen receptor (AR) signaling pathway (AID 743035; active = well fitted inhibition curve with a large enough effect in the signal ratio in the repeat runs, not every such curve was filed as active; the % refers to the signal ratio). An outline of the steps:
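Antagonism is scored as loss of R1881-driven beta-lactamase reporter expression in HEK293 cells carrying the reporter under a UAS element, after 16 h co-treatment at 37C and a 2 h room-temperature FRET substrate read.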

Chain of Estrogen receptor (Homo sapiens) (P03372 whole entry, looked up): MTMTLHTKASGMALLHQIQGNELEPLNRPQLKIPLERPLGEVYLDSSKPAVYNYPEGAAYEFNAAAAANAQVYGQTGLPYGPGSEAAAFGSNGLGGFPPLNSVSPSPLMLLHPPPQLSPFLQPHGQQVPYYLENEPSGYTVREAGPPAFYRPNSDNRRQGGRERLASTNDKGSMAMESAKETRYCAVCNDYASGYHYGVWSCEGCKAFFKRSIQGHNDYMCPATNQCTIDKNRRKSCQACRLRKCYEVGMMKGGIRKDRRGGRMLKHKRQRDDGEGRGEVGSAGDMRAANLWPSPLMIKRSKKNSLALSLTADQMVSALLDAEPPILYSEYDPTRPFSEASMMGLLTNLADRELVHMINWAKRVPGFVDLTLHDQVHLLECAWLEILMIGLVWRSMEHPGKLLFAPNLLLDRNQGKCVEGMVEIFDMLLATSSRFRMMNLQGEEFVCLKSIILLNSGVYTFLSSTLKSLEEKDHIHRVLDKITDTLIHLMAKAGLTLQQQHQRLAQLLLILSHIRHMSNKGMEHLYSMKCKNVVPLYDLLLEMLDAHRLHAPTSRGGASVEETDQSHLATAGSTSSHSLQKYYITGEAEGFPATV
Chain of Aromatase (Homo sapiens) (P11511 whole entry, looked up): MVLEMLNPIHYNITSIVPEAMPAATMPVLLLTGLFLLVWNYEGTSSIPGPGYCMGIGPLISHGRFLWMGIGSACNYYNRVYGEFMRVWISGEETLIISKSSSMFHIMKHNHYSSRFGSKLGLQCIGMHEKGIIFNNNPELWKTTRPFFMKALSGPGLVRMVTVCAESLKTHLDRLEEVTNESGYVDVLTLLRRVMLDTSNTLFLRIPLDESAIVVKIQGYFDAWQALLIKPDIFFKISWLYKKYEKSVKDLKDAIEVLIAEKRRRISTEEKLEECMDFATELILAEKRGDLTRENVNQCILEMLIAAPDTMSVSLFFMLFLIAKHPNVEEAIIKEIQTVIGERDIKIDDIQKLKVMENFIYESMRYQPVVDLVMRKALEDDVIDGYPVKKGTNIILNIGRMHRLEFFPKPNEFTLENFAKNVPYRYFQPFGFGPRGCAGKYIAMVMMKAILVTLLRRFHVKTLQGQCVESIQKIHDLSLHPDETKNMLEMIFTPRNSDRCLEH
Chain of Androgen receptor (Homo sapiens) (P10275 whole entry, looked up): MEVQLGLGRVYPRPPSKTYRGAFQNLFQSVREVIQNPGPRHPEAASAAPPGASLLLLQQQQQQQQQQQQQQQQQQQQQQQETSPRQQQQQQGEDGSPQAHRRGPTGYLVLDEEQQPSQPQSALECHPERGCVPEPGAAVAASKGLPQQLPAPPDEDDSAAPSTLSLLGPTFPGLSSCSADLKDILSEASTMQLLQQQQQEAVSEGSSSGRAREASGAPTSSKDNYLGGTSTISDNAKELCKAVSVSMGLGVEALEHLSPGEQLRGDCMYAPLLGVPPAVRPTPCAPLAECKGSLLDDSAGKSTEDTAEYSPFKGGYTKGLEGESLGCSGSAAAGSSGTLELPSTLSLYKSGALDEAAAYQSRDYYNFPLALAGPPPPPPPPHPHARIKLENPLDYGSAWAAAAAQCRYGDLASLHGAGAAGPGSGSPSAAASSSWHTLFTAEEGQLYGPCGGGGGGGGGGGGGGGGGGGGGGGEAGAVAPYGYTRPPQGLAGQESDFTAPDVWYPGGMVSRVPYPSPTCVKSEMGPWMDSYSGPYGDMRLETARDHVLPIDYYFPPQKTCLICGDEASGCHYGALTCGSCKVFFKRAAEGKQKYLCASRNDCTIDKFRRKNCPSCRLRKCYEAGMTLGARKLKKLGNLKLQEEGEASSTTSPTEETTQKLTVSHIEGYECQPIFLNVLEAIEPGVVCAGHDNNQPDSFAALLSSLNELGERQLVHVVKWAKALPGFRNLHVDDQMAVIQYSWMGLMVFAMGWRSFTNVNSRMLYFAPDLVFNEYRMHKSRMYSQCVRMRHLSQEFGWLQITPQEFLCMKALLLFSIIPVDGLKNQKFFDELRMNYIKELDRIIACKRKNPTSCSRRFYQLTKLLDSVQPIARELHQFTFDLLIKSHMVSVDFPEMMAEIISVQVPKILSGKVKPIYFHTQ

Turning to `C#Cc1cccc(Nc2ncnc3cc(OCCOC)c(OCCOC)cc23)c1`, the Potency entry in [1], in test [5], in test [6], in test [7], in test [8] and in test [9] was “inactive” throughout. Further, the Potency result in test [10] and in test [11] was “inactive” throughout. Besides, the Potency in test [2] is 11.9 µM (active); in test [3], 21.1 µM (active); in test [4], 13.3 µM (active); in the test with Aromatase (Homo sapiens), 18.8 µM (active).
Take `C#C[C@]1(O)CC[C@H]2[C@@H]3CCc4cc(OC5CCCC5)ccc4[C@H]3CC[C@@]21C`: the Potency entry (in [1]; in test [5]; in [6]; in test [13]; in test [14]; in the test with Aromatase (Homo sapiens)) was “inactive” each time. Also, the Potency in test [2] is 1.68 µM (active); in test [3], 2.11 µM (active); in test [4], 5.31 µM (active); in test [7], 18.8 µM (active); in test [12] it was 16.8 µM (active).
Consider `CCC(C)c1cc(C(C)(C)C)c(O)c(C(C)(C)C)c1` (stereo not drawn), for which the Potency entry in test [1], in test [2], in test [3], in test [4], in test [5] and in test [6] was “inactive” each time. The Potency entry in [7], in test [13] and in [14] was “inactive” throughout. Also, the Potency in [8] is 10.7 µM (active).
`Nc1cc(C(=O)O)c(O)c(S(=O)(=O)O)c1`: the Potency result in [1], in test [2], in test [3], in [4], in [5] and in [6] was “inactive” in each case. In addition, the Potency entry (in test [7]; in [12]; in [8]; in [13]; in test [14]; with Aromatase (Homo sapiens)) was “inactive” each time.
Regarding `CCCCCCCCO[C@@H]1O[C@H](CO)[C@@H](O)[C@H](O)[C@H]1O`, the Potency entry in test [1], in test [2], in [3], in test [4], in [5] and in test [6] was “inactive” in each case. The Potency result in test [7], in test [12], in [8], in test [15], in [13] and in test [9] was “inactive” in each case. Further, the Potency entry (in test [10]; in [11]; in [14]; in the test with Aromatase (Homo sapiens)) was “inactive” throughout.
On to `O=C(OCCc1ccccc1)c1ccccc1`, for which the Potency entry in test [1], in test [2], in test [3], in test [4], in test [5] and in test [6] was “inactive” throughout. Moreover, the Potency entry in test [7], in [12], in test [8], in [15], in test [9] and in test [14] was “inactive” in each case. The Potency entry in the test with Aromatase (Homo sapiens) was “inactive”. In addition, in test [10], the Potency is 24.3 µM (active).
Regarding `Nc1ccc(N)c2c1C(=O)c1ccccc1C2=O`, the Potency entry in test [1], in [5], in [16], in test [17], in [18] and in test [8] was “inactive” each time. The Potency result in [13] was “inactive”. In addition, the Potency in [2] is 17.2 µM (active); in test [3], 27.3 µM (active); in test [4] it was 7.7 µM (active); in test [12], 24.3 µM (active); in test [14], 24.3 µM (active).
Consider `CC(=O)NO`, for which the Potency result in test [1], in test [2], in test [3], in [4], in [5] and in [19] was “inactive” throughout. Further, the Potency entry in [16], in [17], in [6], in test [18], in test [7] and in [12] was “inactive” each time. In addition, the Potency result (in [8]; in [13]; in test [14]; in the test with Aromatase (Homo sapiens)) was “inactive” each time.
